From PubChem BioAssay
CBFb-RUNX1 inh: inhibitors of human CBF-beta and RUNX1 interaction; Q01196+Q13951; AlphaScreen CBFb-His/RUNX1-biotin binding, biochemical; Potency, µM (doses to about 59.8 µM), most hits filed as inhibitors; 230,000 tested, under 10 active; active = well fitted curve in the direction sought with a large enough effect; inconclusive = small, poorly fitted or top-dose-only effect, or another doubt; inactive = no such curve, though single readings can be large; an effect the other way counts as inactive or inconclusive
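Interaction loss through any mechanism counts as activity. Pre-formed complex of His-CBF-beta and biotin-RUNX1 (30 nM apiece) is incubated with compound 15 min, then with 50 ng nickel and 50 ng streptavidin beads for 90 min before AlphaScreen detection.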
HPGD block: HPGD (human) dehydrogenase inhibition. P15428. Potency, µM, most hits filed as inhibitors. 150,000 tested, 4.3% active. purified HPGD, NADH fluorescence kinetic, PGE2 substrate
Target sequence (P15428 whole entry, looked up): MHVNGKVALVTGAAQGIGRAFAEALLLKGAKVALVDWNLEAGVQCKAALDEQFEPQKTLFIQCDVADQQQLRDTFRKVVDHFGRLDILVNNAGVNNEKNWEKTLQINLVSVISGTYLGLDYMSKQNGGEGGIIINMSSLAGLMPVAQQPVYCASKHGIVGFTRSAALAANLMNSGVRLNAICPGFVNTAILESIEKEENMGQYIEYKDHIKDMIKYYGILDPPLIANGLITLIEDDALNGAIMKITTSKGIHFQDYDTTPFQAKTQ
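NADH formation kinetics: reaction with 30 uM PGE2 and 1 mM NAD+ (final), 20 nM enzyme, Tris-HCl pH 8 with Tween 20, after 15 min compound preincubation at room temperature. Fluorescence change, last versus first of five reads.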
HTT cytoprotect: cytoprotection in Huntington HTT-Q103 PC12 cell model; Potency, µM (series often up to 56.4 µM), most hits filed as activators; 230,000 tested, 0.14% active; PC12 HTT-Q103 induced, cytoprotection, ATP luminescence, 40 h; active = well fitted curve in the direction sought with a large enough effect; inconclusive = small, poorly fitted or top-dose-only effect, or another doubt; inactive = no such curve, though single readings can be large; an effect the other way counts as inactive or inconclusive; note: nearly all actives have a fitted effect of over 45% in size
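PC12 cells stably carrying ecdysone-inducible Htt exon 1 (Q103)–GFP were induced with 100 nM tebufenozide (final) alongside library compounds in a dose series. Cytoprotection was scored as retained ATP by ATPlite luminescence.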
ALDH1A1 block: ALDH1A1 (human) enzyme inhibition; P00352; Purified ALDH1A1, NADH fluorescence, propionaldehyde substrate; Potency, µM (titrated, usually from 75.3 µM), actives largely listed as inhibitors; 220,000 tested, 7.3% active; AID 1030
HTT aggregate: inhibitors of mutant huntingtin aggregate formation in PC12 cells. PC12 HttQ103-GFP aggregates, Acumen cytometry, 40 h. Potency, µM (series often up to 46.1 µM), hits mostly inhibitors. 220,000 tested, 1.1% active. AID 1688; active = well fitted curve in the direction sought with a large enough effect; inconclusive = small, poorly fitted or top-dose-only effect, or another doubt; inactive = no such curve, though single readings can be large; an effect the other way counts as inactive or inconclusive; note: nearly all actives have a fitted effect of over 60% in size
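Using laser scanning cytometry, GFP-positive aggregates were counted after lysis of PC12 cells induced with 100 nM tebufenozide to express HTT exon 1 Q103–GFP. Compounds were tested in titration.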
KDM4E inh: inhibitors of human JMJD2E histone demethylase. B2RXH2. JMJD2E catalytic domain, FDH-coupled NADH fluorescence (FDH is formaldehyde dehydrogenase). Potency, µM (doses to about 57.1 µM), actives largely listed as inhibitors. 230,000 tested, 1.6% active; note: nearly all actives have a fitted effect of over 50% in size
Target sequence (B2RXH2 1-337 limits assumed): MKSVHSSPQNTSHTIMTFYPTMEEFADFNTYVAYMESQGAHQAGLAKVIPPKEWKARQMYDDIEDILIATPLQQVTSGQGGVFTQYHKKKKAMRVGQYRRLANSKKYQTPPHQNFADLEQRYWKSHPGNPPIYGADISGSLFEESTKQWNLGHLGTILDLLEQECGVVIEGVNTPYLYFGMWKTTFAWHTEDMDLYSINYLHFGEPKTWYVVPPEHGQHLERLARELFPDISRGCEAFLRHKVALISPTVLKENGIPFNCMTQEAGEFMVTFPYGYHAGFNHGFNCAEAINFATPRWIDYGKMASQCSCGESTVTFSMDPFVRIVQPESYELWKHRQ
A number is an active result; - = inactive; ? = inconclusive; . = no result given; [ ] = dose if it differs, or a comment. Shown are actives, neighbours in structure and some others; about 9.8% of the full set was active somewhere. Unless noted, calls come from the whole dose curve; as a rule, active = well fitted inhibition curve with a large enough effect (not every such curve was filed as active); inconclusive = small, poorly fitted or top-dose-only effect, or another doubt; inactive = no such curve, though single readings can be large or run the other way.

SMILES	CBFb-RUNX1 inh	HPGD block	HTT cytoprotect	ALDH1A1 block	HTT aggregate	KDM4E inh
COCCCN1C(=O)c2ccc(C(=O)NCc3ccco3)cc2C1=O	-	-	-	12.6µM	-	-
O=C(NC1=NCCS1)c1ccc(Cl)c(S(=O)(=O)N2CCOCC2)c1	-	.	-[10 µM]	?	-	-
COc1cc2c(=O)n(Cc3ccco3)c(=O)n(CC(=O)c3ccc(Br)cc3)c2cc1OC	-	-	-[10 µM]	0.398µM	-	-
Cn1nc(C(F)(F)F)c(C#N)c1N1CCN(c2ccccn2)CC1	-	.	-	-	-	?
O=C(CCC1CCCCC1)Nc1ccccc1O	-	20µM	-[0.074 µM]	?	-	-
C[C@H]1C(=O)N(S(=O)(=O)c2ccc([N+](=O)[O-])cc2)[C@H]1c1ccc(F)cc1	-	.	.	.	.	.
Cc1nnc(SCC(=O)N2CCc3ccccc32)s1	-	-	-	28µM	-	-
COc1ccc(CCNC(=O)CSc2ccsc2[N+](=O)[O-])cc1OC	-	.	-	-	-	-
O=C1CC(c2ccccc2Cl)=NN(c2ncnc3ccccc23)C1=O	-	.	-	0.63µM	-	-
O=C(CNc1cccc2ccccc12)N/N=C/c1cccc(Oc2ccccc2)c1	-	-	-[10 µM]	-	-	28µM
COc1cccc(C2=CC(c3ccc(N(C)C)cc3)n3ncnc3N2)c1 (centres undefined)	?	-	-[0.074 µM]	10µM	?	?
O=C1/C(=C/c2ccco2)Oc2c1ccc(O)c2CN1CCCCC1	-	?	.	?	-	?
Cn1c(=O)c2c(nc(Oc3ccc4ccccc4c3)n2C)n(C)c1=O	-	-	-	?	1.4µM	-
CCNS(=O)(=O)c1ccc(NC(=O)Cn2cc([N+](=O)[O-])cn2)cc1	-	.	.	-	-	-
O=C(CSc1ccc(Cl)cc1)c1ccco1	-	25µM	-	13µM	?	-
O=C(CNC(=O)c1ccc(Cl)cc1)N/N=C/c1cccnc1	-	.	-[10 µM]	.	-[9.22 µM]	-
CC(C(=O)NC1CCCC1)N(C(=O)c1snc(C(N)=O)c1N)c1ccc2c(c1)OCCO2 (centres undefined)	-	-	-	13µM	-	-
COC(=O)C1=C(C)NC(=O)/C1=C\c1cc(C)n(-c2c(C)cccc2C)c1C	-	-	-	18µM	-	?
Oc1ccc(CNc2ccccc2)c2cccnc12	?	-	-[10 µM]	10µM	?	8.91µM
CCCCN=C(NNc1ccc(Br)cc1)C(=O)OCC	-	-	-[10 µM]	14µM	-	-
CCOc1ccc(OCc2ccc(C(=O)OCc3ccccn3)o2)cc1	-	25µM	-	?	-	-
Cc1nc(-c2coc3c(CN(C)C)c(O)ccc3c2=O)cs1	-	?	-[10 µM]	?	-	28µM
CC1=CC(=O)N(c2cccc(C(F)(F)F)c2)C1c1ccc(Cl)cc1 (centres undefined)	-	-	-	-	?	-
CCCCSc1nc2c(c(=O)[nH]c(=O)n2C)n1CCc1ccccc1	-	-	-	2.51µM	-	-
CCN(Cc1ccncc1)Cc1c(O)ccc2cc(Br)ccc12	-	.	-	0.56µM	-	7.1µM
SMILES	CBFb-RUNX1 inh	HPGD block	HTT cytoprotect	ALDH1A1 block	HTT aggregate	KDM4E inh
CN1/C(=C/C(=O)C2CCC2)Sc2ccccc21	-	-	-	3.5µM	-	-
COc1ccc(NS(=O)(=O)c2ccc(S(=O)(=O)N3CCOCC3)cc2)cc1	-	.	-	1.4µM	-	-
Oc1cccc(/C=N/NC(=S)Nc2cccnc2)c1O	.	32µM	.	?	?	22µM
CCN(CC)CCNC(=O)c1ccc(-n2c(C)cc3c2CCCC3=O)cc1	-	.	-	-	-	-
O=C(NCc1ccco1)Nc1cccc([N+](=O)[O-])c1	-	.	-[10 µM]	.	-[9.22 µM]	-
CCC1=C/C(=C/N(C)c2ccccc2)C(=O)S1	-	22µM	-	25µM	-	-
COc1ccc(CC(=O)c2ccc(O)cc2O)cc1	?	25.1µM	-	?	-[9.22 µM]	-
O=C(/C(=C/O)N=Nc1ccccc1)c1ccc(Cl)cc1	?	.	-	?	?	-
CC(=O)NCc1ccc(C(=O)CCl)cc1	-	.	-	0.355µM	-	-
O=C(CN1CCN(S(=O)(=O)c2ccc(Br)cc2)CC1)N/N=C/c1cc([N+](=O)[O-])ccc1Cl	-	-	?	?	?	-
Cc1ccc(NC(=S)NCCc2c[nH]c3ccccc23)cc1	-	-	-	-	-	-
C/C(=N\NC(=O)c1cccc(N/N=C(\C)c2cc(O)ccc2O)c1)c1cc(O)ccc1O	-	.	-[10 µM]	7.9µM	?	25µM
COC(=O)c1c(OC)cc2c(c1C)Oc1c(Cl)c(O)c(Cl)c(C)c1C(=O)O2	-	?	?	?	.	-
Cc1cc(C)nc(-n2ncc3c2CC(c2ccccc2)CC3=O)n1 (centres undefined)	-	28µM	-[10 µM]	-	-	-
O=C(Oc1cc(=O)oc2c1c(=O)n1c3c(cccc23)CC1)c1ccc(F)cc1	-	.	-[10 µM]	.	-[9.22 µM]	?
CC(=O)N1CCC(N(CCCOC(C)C)C(=O)Nc2ccc(Cl)cc2)CC1	.	.	-	.	.	.
O=C(O)c1cc(Br)ccc1NN=C1CCCCC1	-	25.1µM	-[10 µM]	?	-	?
CCN1CCCC(OC(=O)c2cc(-c3ccccc3Cl)nc3ccccc23)C1 (centres undefined)	-	.	-[10 µM]	-	-	?
COCCCn1c(SCC(=O)N2CCCC(C)C2)nnc1-c1ccco1 (centres undefined)	-	-	-	?	-	-
C=CCn1c(SCC(=O)c2cc(C)n(CCOC)c2C)nc2sc(C)c(C)c2c1=O	-	?	-	25.1µM	-	-
O=C(O)/C=C/C(=O)Nc1ccc(O)cc1	-	.	-[10 µM]	-	-[9.22 µM]	-
CCOC(=O)c1c(NC(=O)c2cc(C3CC3)on2)sc(C(C)=O)c1C	.	.	-	.	.	.
CC(=O)c1cccc(NC(=S)NC(=O)c2ccccc2Cl)c1	-	20µM	-[10 µM]	?	-	-
CCCCC(=O)NNC(=S)NC(=O)c1cccc([N+](=O)[O-])c1	-	8.91µM	-	1.78µM	-	-
C/C(=N\S(=O)(=O)c1ccc(C)cc1)N1CCN(S(=O)(=O)c2ccccc2)C1	-	-	?	3.98µM	-	-
OCCN1CCOCCN(CCO)CCOCC1	-	-	-	-	-	-
